Screens: PubChem BioAssay, National Center for Advancing Translational Sciences (NCATS)
Shown are actives, neighbours in structure and some others; about 21% of the full set was active somewhere.
RORgamma inh: qHTS for inhibitors of ROR gamma transcriptional activity; Drosophila S2 Gal4-RORgamma UAS-luciferase reporter, 20 h; Potency, µM (series often up to 53.6 µM), for the others: at the highest dose activity change, negative = inhibition, hits mostly inhibitors; AID 2551, 2010; actives 5.4% (n = 310,000); Nuclear receptor ROR-gamma (Mus musculus), P51450; also: potency is read from the fitted curve at half-maximal effect; nearly all actives have a fitted effect of over 60% in size
Target sequence (P51450 whole entry, looked up, the tested form may be a part): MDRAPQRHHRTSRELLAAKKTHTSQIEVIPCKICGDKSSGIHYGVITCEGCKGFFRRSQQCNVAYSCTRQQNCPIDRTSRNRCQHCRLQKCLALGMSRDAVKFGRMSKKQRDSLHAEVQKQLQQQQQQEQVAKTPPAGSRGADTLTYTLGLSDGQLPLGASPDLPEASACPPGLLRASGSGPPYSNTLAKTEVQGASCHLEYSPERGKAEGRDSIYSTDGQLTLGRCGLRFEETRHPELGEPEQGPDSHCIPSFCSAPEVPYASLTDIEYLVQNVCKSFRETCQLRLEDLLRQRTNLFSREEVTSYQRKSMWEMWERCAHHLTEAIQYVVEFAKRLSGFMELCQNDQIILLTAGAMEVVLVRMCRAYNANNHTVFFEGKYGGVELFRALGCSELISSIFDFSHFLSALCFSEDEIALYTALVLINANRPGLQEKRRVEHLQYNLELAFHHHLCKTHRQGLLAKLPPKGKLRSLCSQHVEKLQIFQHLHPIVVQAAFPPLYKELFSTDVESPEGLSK
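Stably transfected Drosophila Schneider cells are the test system, with ROR gamma fused to Gal4 and luciferase under UAS control; luminescence is read after 20 hr of 700 uM copper sulfate induction at ambient temperature.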
DT40 TDP1 CPT: qHTS for Inhibitors of human tyrosyl-DNA phosphodiesterase 1 (TDP1): qHTS in cells in presence of CPT; chicken DT40 Tdp1-/-;hTDP1 cells + 20 nM CPT, ATP luminescence, 48 h; Potency, µM (top dose mostly 46.2 µM), inactives show top-dose activity change, negative = growth inhibition, most hits filed as inhibitors; actives 12% (n = 420,000); also: potency is read from the fitted curve at half-maximal effect; nearly all actives have a fitted effect of over 55% in size
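Chicken DT40 Tdp1-/- cells complemented with human TDP1, 400 cells/well, exposed to compounds plus 20 nM camptothecin for at least 48 h at 37 C; viability read as ATP content by CellTiter-Glo luminescence.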
TDP1 cell noCPT: qHTS for Inhibitors of human tyrosyl-DNA phosphodiesterase 1 (TDP1): qHTS in cells in absence of CPT. DT40 Tdp1-/- hTDP1 cells, no CPT, ATP luminescence, 48 h. Potency, µM (series often up to 46.2 µM), for inactives: top-dose activity change, negative = growth inhibition, most hits filed as inhibitors. actives 15% (n = 420,000). AID 686978, 2013; also: potency is read from the fitted curve at half-maximal effect; nearly all actives have a fitted effect of over 55% in size
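Growth kinetics read by CellTiter-Glo luminescence after ≥48 hr at 37 °C. Cells: DT40 Tdp1-/- stably carrying human TDP1, 400 per well, compound exposure in the absence of CPT (DMSO vehicle).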
IL1B secr inh: qHTS for Inhibitors of Inflammasome Signaling: IL-1-beta AlphaLISA Primary Screen; THP-1 LPS/ATP IL-1B secretion, AlphaLISA, 16 h; hits give low values; activity change, % at 57.5 µM; actives 4.7% (n = 360,000); AID 743279, 2014; in the data active = activity change below about -50%; inconclusive = mostly about -30% to -49%
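THP-1 cells pretreated 1 hr with compounds (up to 57.5 uM final), then stimulated with LPS (250 ng/mL final) plus ATP (1.25 mM final); secreted IL-1B measured by AlphaLISA after 16 hr, decreased signal indicating inhibition.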
VP16 counter: VP16 counterscreen qHTS for inhibitors of ROR gamma transcriptional activity; Drosophila S2 Gal4-VP16 UAS-luciferase, luminescence, 20 h; Potency, µM (highest dose often 53.6 µM), without a hit: at the top dose activity, negative = inhibition, actives largely listed as inhibitors; actives 3.5% (n = 310,000); AID 2546, 2010;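 also: Gal4-VP16 expression switched on by copper sulfate through the metallothionein promoter; potency is read from the fitted curve at half-maximal effect; nearly all actives have a fitted effect of over 50% in size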
ELG1 DNA repair: qHTS screen for small molecules that inhibit ELG1-dependent DNA repair in human embryonic kidney (HEK293T) cells expressing luciferase-tagged ELG1. HEK293T ELG1-luciferase reporter, luminescence, 16 h; DNA damage induced by 5-fluorouridine. Potency, µM (doses to about 46.1 µM), for the others: at the top dose activity change, negative = inhibition, most hits filed as inhibitors. actives 2.3% (n = 330,000). AID 504467, 2011; also: potency is read from the fitted curve at half-maximal effect; nearly all actives have a fitted effect of over 55% in size
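In this reporter screen, reduction of luminescence relative to DMSO vehicle indicated activity. Compounds and 5-fluorouridine were added together to 2,000 cells per well, incubated for 16 hr at 37 °C, then developed with ONE-Glo.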
Starred values were filed as active, the others as inactive; ? = inconclusive; / = not tested or not shown; ! = repeats disagree; [ ] = remark or other dose. Unless noted, calls follow the shape of the dose curve; as a rule, active = well fitted curve in the direction sought with a large enough effect; inconclusive = small, poorly fitted or top-dose-only effect, or another doubt; inactive = no such curve, though single readings can be large; an effect the other way counts as inactive or inconclusive. % is scaled to controls: 0 for no effect and ±100 for the full control effect.

SMILES | RORgamma inh | DT40 TDP1 CPT | TDP1 cell noCPT | IL1B secr inh | VP16 counter | ELG1 DNA repair
CC1CCc2nc(NC(=O)CN3CCN(c4ccccc4)CC3)sc2C1 (stereo not given) | ? | ? | 21µM* | 13 | 4% | ?
CC(C)(C)OC(=O)NCCc1nnc(SCc2c(Cl)cccc2Cl)o1 | 17% | -19% | 9% | 0 | 18% | -15%
CC(C)Oc1ccc(CCc2nnc(SC(C)C(=O)O)n2-c2ccccc2)cc1 (stereo not given) | -18% | 3% | -5% | 15 | -8% | 12%
Cc1cc2oc(=O)cc(-c3ccccc3)c2c(C)c1-c1ccc(N(C)C)cc1 | 24% | ? | ? | 13 | -3% | 15%
Cc1cccc(N2CCN(C(=O)Cn3ccc4ccccc4c3=O)CC2)c1C | -11% | 13µM* | ? | -7 | 3% | ?
COC[C@@H]1CCCN1c1ccc2c(c1)O[C@H](COCc1ccccc1)CN([C@@H](C)c1ccccc1)S2(=O)=O | / | 2.6µM* | 3.7µM* | 20 | / | /
CCOc1ccc(S(=O)(=O)N2CCN(C)CC2)cc1NC(=O)c1ccccc1F | 4µM* | ? | ? | / | ? | -20%
COc1cccc(NC(=O)c2ccc(CNS(=O)(=O)c3ccc4c(c3)C(C)(C)C(=O)N4C)cc2)c1 | / | ? | 23µM* | / | / | /
Cc1cccc(NCc2nnc3n2CCCCC3)c1C | / | -26% | ? | / | / | /
COCCN(C(=O)CCl)C(C(=O)NC1CCCCC1)c1ccccc1C (stereo not given) | ? | 2.9µM* | 2.1µM* | -101* | ? | 21µM*
C#CCNC(=O)C[C@@H]1C[C@@]2(C(=O)OC)CCCCC=C2N(CCc2ccc(OC)c(OC)c2)C1=O | / | ? | ? | 18 | / | /
O=C(COC(=O)CSc1ccc([N+](=O)[O-])cc1)NCCCc1ccccc1 | 1% | 15µM* | ? | 6 | 4% | 12%
C[C@@H]1COc2cc(N3CCC[C@H]3CO)ccc2S(=O)(=O)N1 | / | 3% | 1% | 0 | / | /
Cc1ccccc1Cn1c(SCc2ccc(C(=O)NC(C)c3ccccc3)cc2)nc2ccncc21 (stereo not given) | / | 9.2µM* | 16µM* | / | / | /
Cc1nc(N2CCCCC2C)c2c(C)c(C(=O)Nc3cccc(C(F)(F)F)c3)sc2n1 (stereo not given) | -7% | ? | ? | -73* | 6% | -24%
Cc1cccc(C)c1OCC(=O)Nc1ccc2c(c1)OCCO2 | -37% | 18µM* | ? | -4 | 2.2µM* | ?
Cn1c(N)c(C(=O)CSc2ccc3c(c2)OCCO3)c(=O)n(C)c1=O | ? | 18µM* | 18µM* | 1 | ? | ?
COc1ccc(/C=N/n2cnc3c([nH]c4ccc(C)cc43)c2=O)cc1CN1CCCC1 | ? | 5.2µM* | 7.3µM* | -102* | ? | ?
CN(C)Cc1c(O)ccc2occ(C(=O)c3ccc(F)cc3)c12 | ? | ? | -30% | -54* | -11% | ?
O=C(Nc1nc2ccccc2n1CCN1CCCCC1)C1CCCCC1 | 2µM* | ? | ? | -22 | 7.1µM* | 4%
S=C(NCc1ccc(Cl)cc1)Nc1ccccc1 | 2.2µM* | ? | 21µM* | -23 | 3.5µM* | 10%
CCOc1ccccc1NC(=O)CSC1=Nc2ccccc2C2=NC(CC(=O)NCc3ccc4c(c3)OCO4)C(=O)N12 (stereo not given) | / | ? | 23µM* | / | / | /
CC(=O)c1cc(-c2ccc(F)cc2)n(CC(=O)NC2CCCCCC2)c1C | / | ? | 16µM* | / | / | /
NC1=NC[C@H](Cc2ccc(O)cc2)N1CCC12CC3CC(CC(C3)C1)C2 | 1% | 8.2µM* | ? | ? | -5% | 2%
C=C(C)C(=O)Nc1ccc2nn(-c3ccccc3O)nc2c1 | / | -13% | ? | -9 | / | /
SMILES | RORgamma inh | DT40 TDP1 CPT | TDP1 cell noCPT | IL1B secr inh | VP16 counter | ELG1 DNA repair
CC1Cc2ccccc2N1S(=O)(=O)c1cnc[nH]1 (stereo not given) | 7% | 1% | -2% | -21 | 8% | 4%
Cc1cc(OCc2cc(C(=O)N(C)C(C)c3ccccn3)no2)cc(C)c1Cl (stereo not given) | ? | 18µM* | ? | -12 | ? | ?
Cc1ccc(C(C)NC(=O)/C(C#N)=C\c2c(C)[nH]c3ccccc23)cc1 (stereo not given) | ? | ? | -22% | -28 | -29% | -4%
COc1ccc(Cl)cc1NC(=O)c1nnn(CC(=O)Nc2ccc(C)c(C)c2)c1N | -17% | -14% | 18% | 18 | -9% | ?
CCOC(OCC)c1cn(Cc2ccc(C(=O)c3ccccc3)cc2)nn1 | ? | 23µM* | 23µM* | 41 | 18µM* | -14%
Cc1cc(C)cc(OCC(=O)NC(Cc2c[nH]c3ccccc23)C(=O)O)c1 (stereo not given) | / | -22% | 0% | / | / | /
Cc1nn(CC(=O)NCCCN2CCN(C)CC2)c(=O)c2cc(-c3ccccc3)nn12 | -3% | 5% | 16% | -11 | 6% | -2%
CC(=O)c1ccc(F)c(-c2cc(C)cc3c2OC(CNC(=O)C2CCCCN2C)C3)c1 (stereo not given) | / | -6%[9.04 µM] | ? | / | / | /
CCOCCCNC(=O)c1ccc2c(c1)NC(=O)C(CS(=O)(=O)Cc1ccc(F)cc1Cl)N2 (stereo not given) | / | -1% | -6% | / | / | /
C=CCn1c(-c2ccc(Cl)cc2)c[nH]c1=S | 2µM* | -13% | ? | 10 | 2.8µM* | 20%
CN(C)c1ccc(/C=C/c2ccnc3c(Cl)cccc23)cc1 | / | 11µM* | 7.9µM* | / | / | /
Cc1nc(Nc2ccc(F)cc2)[nH]c(=O)c1CCC(C)C | ? | ? | ? | -8 | ? | ?
CC(C)(C)NC(=O)C(c1ccncc1)N(Cc1cccs1)C(=O)Cn1nnc(-c2ccc(F)cc2)n1 (stereo not given) | 28% | ? | -20% | 0 | -3% | ?
O=C(Oc1c(CN2CCOCC2)cc(Cl)c2cccnc12)c1ccccc1F | 1.1µM* | 3.7µM* | 4.6µM* | 32 | 2.2µM* | 10µM*
Cc1cccc(C(=O)O/N=C(\N)Cc2ccc([N+](=O)[O-])cc2)c1 | ? | 26µM* | -22% | -7 | ? | -10%
COc1ccc(OC)c(CNC(=O)CN(c2ccc(C)cc2)S(=O)(=O)N(C)C)c1 | / | -14% | -20% | / | / | /
COC(=O)C1CN(C(=O)COc2cc(C)cc(C)c2)c2ccccc2O1 (stereo not given) | 37% | -3% | 2% | 41 | -1% | 1%
Cc1nn(C2CCS(=O)(=O)C2)c(C)c1CN(C)C(=O)c1ccc(Cl)cc1 (stereo not given) | / | -4% | 8% | 0 | / | -6%
O=C(/C=C/Nc1ccc(F)cc1F)c1cccs1 | 1.6µM* | -10% | ? | -11 | 2.5µM* | ?
CN(C(=O)Nc1ccc(Cl)cc1Cl)C1CCCC1 | -11% | -13% | 2% | -18 | 17% | ?
